Substitutions are numbered along the chain they refer to.

Holding throughout (experiment): PBM; 200 nM protein, PBS
What all share (conditions): dsDNA, one strand shown

Assay [1] concerns the target ALX3 (Homo sapiens, UniProt O95076 139-225, N203Q).
Assay [2] addresses ALX3 (Homo sapiens, UniProt O95076 139-225).
In assay [3] the target is ALX3 (Homo sapiens, UniProt O95076 139-225, L168Q).
For assay [4], the target named is ALX3 (Homo sapiens, UniProt O95076 139-225, L168V).
Assay [5] has as its target ALX3 (Homo sapiens, UniProt O95076 139-225, N203S).
Assay [6] addresses T1, PAX4 (Homo sapiens, UniProt O43316 9-242, F177V).
T1 sequence: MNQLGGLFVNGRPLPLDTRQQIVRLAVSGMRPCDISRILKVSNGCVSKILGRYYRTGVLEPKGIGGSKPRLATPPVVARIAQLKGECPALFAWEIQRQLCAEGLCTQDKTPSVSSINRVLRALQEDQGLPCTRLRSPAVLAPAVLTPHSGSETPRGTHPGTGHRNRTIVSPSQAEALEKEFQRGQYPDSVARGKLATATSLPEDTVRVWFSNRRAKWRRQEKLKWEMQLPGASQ

The target of assay [7] is T2, PAX4 (Homo sapiens, UniProt O43316 9-242, F177Y).
T2 sequence: T1 sequence with V169Y

Assay [8] concerns the target HOXD13 (Homo sapiens, UniProt P35453 263-343, T313R).
Assay [9] addresses HOXD13 (Homo sapiens, UniProt P35453 263-343).
Assay [10] deals with HOXD13 (Homo sapiens, UniProt P35453 263-343, T313A).
Assay [11] addresses HOXC9 (Homo sapiens, UniProt P31274 178-260, R222W).

Chain of HOXD13 (Homo sapiens, UniProt P35453 263-343, T313R) (P35453 263-343 T313R): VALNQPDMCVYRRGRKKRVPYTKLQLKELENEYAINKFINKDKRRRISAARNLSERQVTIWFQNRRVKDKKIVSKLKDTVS
Chain of ALX3 (Homo sapiens, UniProt O95076 139-225) (O95076 139-225): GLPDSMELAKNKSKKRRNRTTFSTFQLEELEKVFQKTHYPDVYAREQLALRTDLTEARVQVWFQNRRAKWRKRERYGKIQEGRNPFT
Chain of ALX3 (Homo sapiens, UniProt O95076 139-225, L168V) (O95076 139-225 L168V): as the sequence (O95076 139-225) above, with L30V counted along it
Chain of ALX3 (Homo sapiens, UniProt O95076 139-225, N203Q) (O95076 139-225 N203Q): as the sequence (O95076 139-225) above, with N65Q counted along it
Chain of ALX3 (Homo sapiens, UniProt O95076 139-225, N203S) (O95076 139-225 N203S): as the sequence (O95076 139-225) above, with N65S counted along it
Chain of ALX3 (Homo sapiens, UniProt O95076 139-225, L168Q) (O95076 139-225 L168Q): as the sequence (O95076 139-225) above, with L30Q counted along it
Chain of HOXD13 (Homo sapiens, UniProt P35453 263-343) (P35453 263-343): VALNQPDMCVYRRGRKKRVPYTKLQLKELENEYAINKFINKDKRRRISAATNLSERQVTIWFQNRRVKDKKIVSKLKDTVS
Chain of HOXC9 (P31274 178-260 R222W): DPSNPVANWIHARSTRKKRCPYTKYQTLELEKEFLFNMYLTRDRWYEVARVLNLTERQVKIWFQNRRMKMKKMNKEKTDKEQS
Chain of HOXD13 (Homo sapiens, UniProt P35453 263-343, T313A) (P35453 263-343 T313A): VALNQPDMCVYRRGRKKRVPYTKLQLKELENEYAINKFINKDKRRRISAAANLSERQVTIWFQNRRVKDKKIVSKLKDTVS

ACCAGCGG: the binding signal in [1] is 7.79 upbm affinity estimate (log intensity, higher = more binding, comparable within an allelic series); in assay [2], 7.56 upbm affinity estimate (log intensity, higher = more binding, comparable within an allelic series); in [3] it was 7.79 upbm affinity estimate (log intensity, higher = more binding, comparable within an allelic series); in assay [4], 7.78 upbm affinity estimate (log intensity, higher = more binding, comparable within an allelic series); in assay [5], 7.78 upbm affinity estimate (log intensity, higher = more binding, comparable within an allelic series).
Consider TATACATA, for which the binding signal was 8.57 upbm affinity estimate (log intensity, higher = more binding, comparable within an allelic series) in assay [1]; 10.7 upbm affinity estimate (log intensity, higher = more binding, comparable within an allelic series) in assay [6]; 10.7 upbm affinity estimate (log intensity, higher = more binding, comparable within an allelic series) in assay [7].
As to AGAGGGGG, the binding signal in assay [1] was 7.63 upbm affinity estimate (log intensity, higher = more binding, comparable within an allelic series); in [2], 7.93 upbm affinity estimate (log intensity, higher = more binding, comparable within an allelic series); in assay [3] it was 7.69 upbm affinity estimate (log intensity, higher = more binding, comparable within an allelic series); in [4], 7.67 upbm affinity estimate (log intensity, higher = more binding, comparable within an allelic series); in assay [5], 7.59 upbm affinity estimate (log intensity, higher = more binding, comparable within an allelic series).
For the sequence GGCAGTTA, the binding signal in assay [1] was 8.06 upbm affinity estimate (log intensity, higher = more binding, comparable within an allelic series); in [2] it was 9.02 upbm affinity estimate (log intensity, higher = more binding, comparable within an allelic series); in assay [3], 8.19 upbm affinity estimate (log intensity, higher = more binding, comparable within an allelic series); in assay [4], 8.14 upbm affinity estimate (log intensity, higher = more binding, comparable within an allelic series); in [5], 8.16 upbm affinity estimate (log intensity, higher = more binding, comparable within an allelic series).
Turning to AGGGGGGC, the binding signal in assay [1] is 7.49 upbm affinity estimate (log intensity, higher = more binding, comparable within an allelic series); in assay [2], 7.66 upbm affinity estimate (log intensity, higher = more binding, comparable within an allelic series); in assay [3], 7.62 upbm affinity estimate (log intensity, higher = more binding, comparable within an allelic series); in assay [4], 7.47 upbm affinity estimate (log intensity, higher = more binding, comparable within an allelic series); in assay [5] it was 7.44 upbm affinity estimate (log intensity, higher = more binding, comparable within an allelic series).
As to ACCGGTTA, the binding signal in [1] is 8.13 upbm affinity estimate (log intensity, higher = more binding, comparable within an allelic series); in assay [2], 9.46 upbm affinity estimate (log intensity, higher = more binding, comparable within an allelic series); in assay [3], 8.24 upbm affinity estimate (log intensity, higher = more binding, comparable within an allelic series); in assay [4], 8.11 upbm affinity estimate (log intensity, higher = more binding, comparable within an allelic series); in assay [5], 8.2 upbm affinity estimate (log intensity, higher = more binding, comparable within an allelic series).
As to GCGCGAGC, the binding signal in [1] is 7.77 upbm affinity estimate (log intensity, higher = more binding, comparable within an allelic series); in assay [2], 7.84 upbm affinity estimate (log intensity, higher = more binding, comparable within an allelic series); in assay [3], 7.77 upbm affinity estimate (log intensity, higher = more binding, comparable within an allelic series); in assay [4], 7.76 upbm affinity estimate (log intensity, higher = more binding, comparable within an allelic series); in [5], 7.83 upbm affinity estimate (log intensity, higher = more binding, comparable within an allelic series).
For the sequence AGCGGGAC, the binding signal was 7.69 upbm affinity estimate (log intensity, higher = more binding, comparable within an allelic series) in [1]; 7.54 upbm affinity estimate (log intensity, higher = more binding, comparable within an allelic series) in [2]; 7.62 upbm affinity estimate (log intensity, higher = more binding, comparable within an allelic series) in assay [3]; 7.69 upbm affinity estimate (log intensity, higher = more binding, comparable within an allelic series) in assay [4]; 7.73 upbm affinity estimate (log intensity, higher = more binding, comparable within an allelic series) in assay [5].
Turning to ATAATATA, the binding signal is 8.66 upbm affinity estimate (log intensity, higher = more binding, comparable within an allelic series) in [1]; 10.7 upbm affinity estimate (log intensity, higher = more binding, comparable within an allelic series) in assay [6]; 8.76 upbm affinity estimate (log intensity, higher = more binding, comparable within an allelic series) in [5].
As to CGCTCCCC, the binding signal in [1] is 7.64 upbm affinity estimate (log intensity, higher = more binding, comparable within an allelic series); in assay [2], 7.58 upbm affinity estimate (log intensity, higher = more binding, comparable within an allelic series); in [3], 7.75 upbm affinity estimate (log intensity, higher = more binding, comparable within an allelic series); in [4], 7.7 upbm affinity estimate (log intensity, higher = more binding, comparable within an allelic series); in assay [5] it was 7.67 upbm affinity estimate (log intensity, higher = more binding, comparable within an allelic series).
As to CCTGGCCC, the binding signal is 7.75 upbm affinity estimate (log intensity, higher = more binding, comparable within an allelic series) in [1]; 7.59 upbm affinity estimate (log intensity, higher = more binding, comparable within an allelic series) in [2]; 7.65 upbm affinity estimate (log intensity, higher = more binding, comparable within an allelic series) in assay [3]; 7.67 upbm affinity estimate (log intensity, higher = more binding, comparable within an allelic series) in [4]; 7.74 upbm affinity estimate (log intensity, higher = more binding, comparable within an allelic series) in [5].
Turning to CCTAACAG, the binding signal in [1] was 8.02 upbm affinity estimate (log intensity, higher = more binding, comparable within an allelic series); in assay [2], 8.92 upbm affinity estimate (log intensity, higher = more binding, comparable within an allelic series); in assay [3] it was 8.23 upbm affinity estimate (log intensity, higher = more binding, comparable within an allelic series); in assay [4] it was 8.19 upbm affinity estimate (log intensity, higher = more binding, comparable within an allelic series); in assay [5], 8.09 upbm affinity estimate (log intensity, higher = more binding, comparable within an allelic series).
For TTATTAAA, the binding signal was 8.64 upbm affinity estimate (log intensity, higher = more binding, comparable within an allelic series) in assay [1]; 10.8 upbm affinity estimate (log intensity, higher = more binding, comparable within an allelic series) in assay [8]; 11.9 upbm affinity estimate (log intensity, higher = more binding, comparable within an allelic series) in assay [9]; 11.7 upbm affinity estimate (log intensity, higher = more binding, comparable within an allelic series) in assay [10]; 8.68 upbm affinity estimate (log intensity, higher = more binding, comparable within an allelic series) in assay [5].
Regarding AATATTAA, the binding signal in assay [1] is 8.6 upbm affinity estimate (log intensity, higher = more binding, comparable within an allelic series); in [5], 8.69 upbm affinity estimate (log intensity, higher = more binding, comparable within an allelic series).
Take CTTTTATA: the binding signal in assay [8] is 10.7 upbm affinity estimate (log intensity, higher = more binding, comparable within an allelic series).
In the case of CATCTTAA, the binding signal is 10.1 upbm affinity estimate (log intensity, higher = more binding, comparable within an allelic series) in assay [8] and 10.5 upbm affinity estimate (log intensity, higher = more binding, comparable within an allelic series) in assay [9].
On to TTAACTAA, for which the binding signal in assay [1] is 8.53 upbm affinity estimate (log intensity, higher = more binding, comparable within an allelic series); in assay [5], 8.65 upbm affinity estimate (log intensity, higher = more binding, comparable within an allelic series).
For the sequence AGTTAATA, the binding signal in assay [1] is 8.54 upbm affinity estimate (log intensity, higher = more binding, comparable within an allelic series); in assay [5], 8.65 upbm affinity estimate (log intensity, higher = more binding, comparable within an allelic series).
ATCACAGA: the binding signal in assay [1] is 8.15 upbm affinity estimate (log intensity, higher = more binding, comparable within an allelic series); in assay [2] it was 9.21 upbm affinity estimate (log intensity, higher = more binding, comparable within an allelic series); in assay [5], 8.16 upbm affinity estimate (log intensity, higher = more binding, comparable within an allelic series).
As to ATAAATAA, the binding signal in [1] is 8.6 upbm affinity estimate (log intensity, higher = more binding, comparable within an allelic series); in assay [11], 11.1 upbm affinity estimate (log intensity, higher = more binding, comparable within an allelic series); in assay [5] it was 8.76 upbm affinity estimate (log intensity, higher = more binding, comparable within an allelic series).
As for ACCCGGGT, the binding signal in assay [1] was 7.83 upbm affinity estimate (log intensity, higher = more binding, comparable within an allelic series); in assay [2], 8.06 upbm affinity estimate (log intensity, higher = more binding, comparable within an allelic series); in assay [3], 8.02 upbm affinity estimate (log intensity, higher = more binding, comparable within an allelic series); in assay [4] it was 7.92 upbm affinity estimate (log intensity, higher = more binding, comparable within an allelic series); in assay [5], 7.9 upbm affinity estimate (log intensity, higher = more binding, comparable within an allelic series).
On to GCATTAGA, for which the binding signal in assay [1] is 8.11 upbm affinity estimate (log intensity, higher = more binding, comparable within an allelic series); in assay [2], 9.95 upbm affinity estimate (log intensity, higher = more binding, comparable within an allelic series); in assay [5], 8.12 upbm affinity estimate (log intensity, higher = more binding, comparable within an allelic series).
With ATTTGACC, the binding signal is 8.13 upbm affinity estimate (log intensity, higher = more binding, comparable within an allelic series) in assay [1]; 9.49 upbm affinity estimate (log intensity, higher = more binding, comparable within an allelic series) in assay [2]; 8.24 upbm affinity estimate (log intensity, higher = more binding, comparable within an allelic series) in assay [5].
As to ATTCATGG, the binding signal in assay [8] is 10.2 upbm affinity estimate (log intensity, higher = more binding, comparable within an allelic series); in [9], 10.8 upbm affinity estimate (log intensity, higher = more binding, comparable within an allelic series).
ATCGCTAA: the binding signal in assay [1] was 8.25 upbm affinity estimate (log intensity, higher = more binding, comparable within an allelic series); in assay [2], 9.67 upbm affinity estimate (log intensity, higher = more binding, comparable within an allelic series); in assay [5], 8.28 upbm affinity estimate (log intensity, higher = more binding, comparable within an allelic series).
On to ACGTTAGT, for which the binding signal in assay [1] was 8.16 upbm affinity estimate (log intensity, higher = more binding, comparable within an allelic series); in [2] it was 9.39 upbm affinity estimate (log intensity, higher = more binding, comparable within an allelic series); in assay [5], 8.22 upbm affinity estimate (log intensity, higher = more binding, comparable within an allelic series).
ACCGCGGT: the binding signal in assay [1] is 7.85 upbm affinity estimate (log intensity, higher = more binding, comparable within an allelic series); in assay [2] it was 8.03 upbm affinity estimate (log intensity, higher = more binding, comparable within an allelic series); in [3], 7.86 upbm affinity estimate (log intensity, higher = more binding, comparable within an allelic series); in [4], 7.92 upbm affinity estimate (log intensity, higher = more binding, comparable within an allelic series); in [5] it was 7.86 upbm affinity estimate (log intensity, higher = more binding, comparable within an allelic series).
As to ATTTAAAT, the binding signal is 8.56 upbm affinity estimate (log intensity, higher = more binding, comparable within an allelic series) in assay [1] and 8.68 upbm affinity estimate (log intensity, higher = more binding, comparable within an allelic series) in assay [5].
Consider GTTATGCA, for which the binding signal was 8.13 upbm affinity estimate (log intensity, higher = more binding, comparable within an allelic series) in assay [1]; 9.19 upbm affinity estimate (log intensity, higher = more binding, comparable within an allelic series) in [2]; 8.22 upbm affinity estimate (log intensity, higher = more binding, comparable within an allelic series) in [5].

For the origin of these results see article PMC11006913.
